Source: article PMC7862700, “An all-to-all approach to the identification of sequence-specific readers for epigenetic DNA modifications on cytosine”

Legend:
Experiment in all cases: DAPPL (digital affinity profiling via proximity ligation, sequencing); 10 mM Tris-HCl pH 7.5, 50 mM NaCl, 1 mM DTT, 4% glycerol, room temperature, 30 min; GST-TFs on glutathione beads, 16-mer random dsDNA library, 0.1% formaldehyde crosslink after washing; high values mean tight binding
[1] = target: T1, FLI1 (Homo sapiens, UniProt Q01543 1-452); settings: protein: recombinant; tags: N-terminal GST; dsDNA, one strand shown
T1 sequence: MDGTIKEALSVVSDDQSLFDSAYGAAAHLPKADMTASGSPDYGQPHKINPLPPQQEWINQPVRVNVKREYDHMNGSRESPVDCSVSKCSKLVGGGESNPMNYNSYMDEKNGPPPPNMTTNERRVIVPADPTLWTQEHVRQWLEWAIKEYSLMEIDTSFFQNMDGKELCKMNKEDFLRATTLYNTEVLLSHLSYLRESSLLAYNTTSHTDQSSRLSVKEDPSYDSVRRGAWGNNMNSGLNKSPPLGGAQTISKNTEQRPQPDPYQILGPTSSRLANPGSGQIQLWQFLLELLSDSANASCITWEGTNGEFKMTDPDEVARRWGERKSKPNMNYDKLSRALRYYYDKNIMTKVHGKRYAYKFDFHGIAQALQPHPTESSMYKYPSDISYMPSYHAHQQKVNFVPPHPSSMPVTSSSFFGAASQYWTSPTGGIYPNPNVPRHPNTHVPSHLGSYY
Method in brief: (§1)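 A tag-only sample was pooled with DNA-barcoded human transcription factors that had been expressed in yeast as GST fusions and captured on glutathione beads. The pools were incubated for 30 min at room temperature with 200 nmole of a random double-stranded 16-mer DNA library in Tris/NaCl/DTT/glycerol buffer, then washed, crosslinked with 0.1% formaldehyde, proximity-ligated (BsaI/T4 ligase, 1 h, 37 °C), PCR-amplified and sequenced on an Illumina NextSeq500. Binding signal is each hexamer's read frequency for a factor divided by its frequency for the tag-only sample.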

[2] = target: T2, ELK1 (Homo sapiens, UniProt P19419 1-428); settings: protein: recombinant; tags: N-terminal GST; dsDNA, one strand shown
T2 sequence: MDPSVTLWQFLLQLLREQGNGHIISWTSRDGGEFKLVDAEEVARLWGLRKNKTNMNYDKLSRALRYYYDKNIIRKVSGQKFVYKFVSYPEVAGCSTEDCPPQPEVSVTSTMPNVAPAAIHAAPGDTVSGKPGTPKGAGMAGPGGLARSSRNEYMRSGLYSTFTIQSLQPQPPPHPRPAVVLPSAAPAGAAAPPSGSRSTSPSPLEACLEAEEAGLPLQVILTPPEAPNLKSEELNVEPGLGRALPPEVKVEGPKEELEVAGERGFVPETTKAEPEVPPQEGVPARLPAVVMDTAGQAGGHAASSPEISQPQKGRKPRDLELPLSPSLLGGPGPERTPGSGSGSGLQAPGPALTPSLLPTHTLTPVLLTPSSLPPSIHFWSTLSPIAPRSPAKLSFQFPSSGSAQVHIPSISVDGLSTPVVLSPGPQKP
Method in brief: as §1

[3] = target: T3, GABPA (Homo sapiens, UniProt Q06546 1-454); settings: protein: recombinant; tags: N-terminal GST; dsDNA, one strand shown
T3 sequence: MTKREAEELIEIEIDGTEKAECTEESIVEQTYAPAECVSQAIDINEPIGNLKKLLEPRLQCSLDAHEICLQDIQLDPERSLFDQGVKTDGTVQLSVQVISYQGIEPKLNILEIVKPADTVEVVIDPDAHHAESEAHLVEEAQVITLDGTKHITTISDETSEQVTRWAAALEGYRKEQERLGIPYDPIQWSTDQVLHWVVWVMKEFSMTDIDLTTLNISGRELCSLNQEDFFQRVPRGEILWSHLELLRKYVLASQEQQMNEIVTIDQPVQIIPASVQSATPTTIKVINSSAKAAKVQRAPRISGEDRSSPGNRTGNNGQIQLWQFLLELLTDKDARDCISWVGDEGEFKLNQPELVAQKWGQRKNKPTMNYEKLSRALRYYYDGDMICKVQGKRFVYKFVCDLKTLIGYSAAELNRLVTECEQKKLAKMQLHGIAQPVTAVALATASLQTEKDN
Method in brief: as §1

[4] = target: T4, ERG (Homo sapiens, UniProt P11308 1-479); settings: protein: recombinant; tags: N-terminal GST; dsDNA, one strand shown
T4 sequence: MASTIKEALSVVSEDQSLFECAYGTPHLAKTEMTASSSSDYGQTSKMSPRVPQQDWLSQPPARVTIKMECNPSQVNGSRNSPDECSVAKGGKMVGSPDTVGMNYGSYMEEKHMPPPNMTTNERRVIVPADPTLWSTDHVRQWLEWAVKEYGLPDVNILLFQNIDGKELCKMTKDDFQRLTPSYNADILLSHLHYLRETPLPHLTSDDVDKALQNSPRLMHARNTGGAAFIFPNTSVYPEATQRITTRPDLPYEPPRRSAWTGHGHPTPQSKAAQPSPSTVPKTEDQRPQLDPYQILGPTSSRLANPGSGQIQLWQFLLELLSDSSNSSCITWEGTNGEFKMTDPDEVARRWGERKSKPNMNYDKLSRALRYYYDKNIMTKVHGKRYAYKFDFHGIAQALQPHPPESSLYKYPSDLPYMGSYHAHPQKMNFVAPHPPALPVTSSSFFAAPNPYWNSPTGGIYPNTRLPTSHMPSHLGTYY
Method in brief: as §1

[5] = target: ELF1 (Homo sapiens, UniProt P32519 1-619); settings: protein: recombinant; tags: N-terminal GST; dsDNA, one strand shown
Method in brief: as §1

[6] = target: T5, EHF (Homo sapiens, UniProt Q9NZC4 1-300); settings: protein: recombinant; tags: N-terminal GST; dsDNA, one strand shown
T5 sequence: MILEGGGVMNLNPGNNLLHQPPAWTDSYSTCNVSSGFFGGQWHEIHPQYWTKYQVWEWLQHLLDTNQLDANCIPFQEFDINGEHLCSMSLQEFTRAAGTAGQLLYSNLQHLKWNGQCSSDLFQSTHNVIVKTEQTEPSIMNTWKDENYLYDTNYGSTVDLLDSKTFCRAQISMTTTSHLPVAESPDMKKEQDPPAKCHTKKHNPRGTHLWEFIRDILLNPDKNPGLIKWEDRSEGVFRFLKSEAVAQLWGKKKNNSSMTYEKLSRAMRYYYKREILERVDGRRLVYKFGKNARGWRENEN
Method in brief: as §1

[7] = target: SPI1 (Homo sapiens, UniProt P17947 1-270); settings: protein: recombinant; tags: N-terminal GST; dsDNA, one strand shown
Method in brief: as §1

[8] = target: SPIB (Homo sapiens, UniProt Q01892 1-262); settings: protein: recombinant; tags: N-terminal GST; dsDNA, one strand shown
Method in brief: as §1

[9] = target: T6, ELK3 (Homo sapiens, UniProt P41970 1-407); settings: protein: recombinant; tags: N-terminal GST; dsDNA, one strand shown
T6 sequence: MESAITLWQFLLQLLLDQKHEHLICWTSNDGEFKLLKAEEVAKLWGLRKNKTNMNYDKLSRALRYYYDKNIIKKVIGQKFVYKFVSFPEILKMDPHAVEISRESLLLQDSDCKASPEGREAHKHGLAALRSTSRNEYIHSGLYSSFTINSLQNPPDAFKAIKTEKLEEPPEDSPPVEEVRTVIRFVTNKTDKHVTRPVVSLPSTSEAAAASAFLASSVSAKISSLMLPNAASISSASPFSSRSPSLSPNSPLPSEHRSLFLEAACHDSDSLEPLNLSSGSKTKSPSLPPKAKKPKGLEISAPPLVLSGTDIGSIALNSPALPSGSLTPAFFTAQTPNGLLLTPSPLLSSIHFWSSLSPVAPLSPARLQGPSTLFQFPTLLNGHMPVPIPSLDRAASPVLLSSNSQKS
Method in brief: as §1

[10] = target: T7, FEV (Homo sapiens, UniProt Q99581 1-238); settings: protein: recombinant; tags: N-terminal GST; dsDNA, one strand shown
T7 sequence: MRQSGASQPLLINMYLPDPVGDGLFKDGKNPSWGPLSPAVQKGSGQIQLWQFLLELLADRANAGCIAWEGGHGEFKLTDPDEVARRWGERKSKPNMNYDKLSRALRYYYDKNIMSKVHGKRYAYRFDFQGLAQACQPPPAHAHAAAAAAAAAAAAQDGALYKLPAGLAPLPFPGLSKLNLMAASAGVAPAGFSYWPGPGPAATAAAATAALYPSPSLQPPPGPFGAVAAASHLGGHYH
Method in brief: as §1

[11] = target: ETV5 (Homo sapiens, UniProt P41161 1-510); settings: protein: recombinant; tags: N-terminal GST; dsDNA, one strand shown
Method in brief: as §1

[12] = target: HSF1 (Homo sapiens, UniProt Q00613 1-529); settings: protein: recombinant; tags: N-terminal GST; chain copies: 3; dsDNA, one strand shown
Method in brief: as §1

[13] = target: T8, SPIC (Homo sapiens, UniProt Q8N5J4 1-248); settings: protein: recombinant; tags: N-terminal GST; dsDNA, one strand shown
T8 sequence: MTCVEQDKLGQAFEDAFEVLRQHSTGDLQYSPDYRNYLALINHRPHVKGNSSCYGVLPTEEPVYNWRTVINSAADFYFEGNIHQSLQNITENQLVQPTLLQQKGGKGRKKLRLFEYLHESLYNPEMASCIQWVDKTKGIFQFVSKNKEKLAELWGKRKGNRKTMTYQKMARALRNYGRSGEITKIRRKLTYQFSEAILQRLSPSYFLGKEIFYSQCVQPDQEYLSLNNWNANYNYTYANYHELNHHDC
Method in brief: as §1

[14] = target: ELF4 (Homo sapiens, UniProt Q99607 1-663); settings: protein: recombinant; tags: N-terminal GST; dsDNA, one strand shown
Method in brief: as §1

[15] = target: T9, ELK4 (Homo sapiens, UniProt P28324-2 1-405); settings: protein: recombinant; tags: N-terminal GST; dsDNA, one strand shown
T9 sequence: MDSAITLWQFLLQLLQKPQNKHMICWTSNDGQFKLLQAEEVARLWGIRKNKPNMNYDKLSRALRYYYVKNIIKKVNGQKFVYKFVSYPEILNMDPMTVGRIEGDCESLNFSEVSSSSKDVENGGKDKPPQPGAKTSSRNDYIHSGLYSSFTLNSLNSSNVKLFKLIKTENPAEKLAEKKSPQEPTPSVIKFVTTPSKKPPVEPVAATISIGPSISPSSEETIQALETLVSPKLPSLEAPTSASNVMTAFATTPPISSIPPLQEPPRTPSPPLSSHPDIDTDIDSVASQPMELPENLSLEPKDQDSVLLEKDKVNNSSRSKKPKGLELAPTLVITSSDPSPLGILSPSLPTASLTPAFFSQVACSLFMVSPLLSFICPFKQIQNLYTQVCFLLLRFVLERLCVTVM
Method in brief: as §1

[16] = target: T10, ETV2 (Homo sapiens, UniProt O00321 1-342); settings: protein: recombinant; tags: N-terminal GST; dsDNA, one strand shown
T10 sequence: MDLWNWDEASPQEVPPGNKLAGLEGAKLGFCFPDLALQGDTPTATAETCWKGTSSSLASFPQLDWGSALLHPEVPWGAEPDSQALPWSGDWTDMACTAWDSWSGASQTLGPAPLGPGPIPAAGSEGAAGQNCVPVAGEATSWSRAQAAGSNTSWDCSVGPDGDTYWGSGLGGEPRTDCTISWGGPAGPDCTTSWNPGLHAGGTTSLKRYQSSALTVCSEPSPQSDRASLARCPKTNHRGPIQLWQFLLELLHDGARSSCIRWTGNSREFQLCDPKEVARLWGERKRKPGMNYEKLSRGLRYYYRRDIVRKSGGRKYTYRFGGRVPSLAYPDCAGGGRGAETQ
Method in brief: as §1

[17] = target: T11, ELF3 (Homo sapiens, UniProt P78545 1-371); settings: protein: recombinant; tags: N-terminal GST; dsDNA, one strand shown
T11 sequence: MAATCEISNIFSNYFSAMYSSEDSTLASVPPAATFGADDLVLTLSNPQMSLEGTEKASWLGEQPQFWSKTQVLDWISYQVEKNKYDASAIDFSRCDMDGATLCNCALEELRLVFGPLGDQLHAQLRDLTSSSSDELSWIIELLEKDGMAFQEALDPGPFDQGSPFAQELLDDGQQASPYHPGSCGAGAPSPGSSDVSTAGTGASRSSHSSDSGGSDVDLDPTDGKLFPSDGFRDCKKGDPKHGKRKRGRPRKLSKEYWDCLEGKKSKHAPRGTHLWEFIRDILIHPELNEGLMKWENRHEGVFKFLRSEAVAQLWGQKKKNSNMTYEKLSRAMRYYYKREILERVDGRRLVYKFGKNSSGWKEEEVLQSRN
Method in brief: as §1

[18] = target: CRX (Homo sapiens, UniProt O43186 1-299); settings: protein: recombinant; tags: N-terminal GST; dsDNA, one strand shown
Method in brief: as §1

[19] = target: ETV1 (Homo sapiens, UniProt P50549 1-477); settings: protein: recombinant; tags: N-terminal GST; dsDNA, one strand shown
Method in brief: as §1

CRX, sequence (O43186 whole entry): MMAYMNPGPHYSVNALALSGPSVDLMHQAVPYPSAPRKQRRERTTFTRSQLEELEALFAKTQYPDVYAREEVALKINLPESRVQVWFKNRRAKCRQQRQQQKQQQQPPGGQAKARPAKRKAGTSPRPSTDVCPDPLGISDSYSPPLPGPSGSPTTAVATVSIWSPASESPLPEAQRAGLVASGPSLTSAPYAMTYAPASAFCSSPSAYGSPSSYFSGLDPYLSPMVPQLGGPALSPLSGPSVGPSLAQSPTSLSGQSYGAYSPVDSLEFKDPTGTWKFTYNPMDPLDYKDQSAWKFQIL
ELF1, sequence (P32519 whole entry): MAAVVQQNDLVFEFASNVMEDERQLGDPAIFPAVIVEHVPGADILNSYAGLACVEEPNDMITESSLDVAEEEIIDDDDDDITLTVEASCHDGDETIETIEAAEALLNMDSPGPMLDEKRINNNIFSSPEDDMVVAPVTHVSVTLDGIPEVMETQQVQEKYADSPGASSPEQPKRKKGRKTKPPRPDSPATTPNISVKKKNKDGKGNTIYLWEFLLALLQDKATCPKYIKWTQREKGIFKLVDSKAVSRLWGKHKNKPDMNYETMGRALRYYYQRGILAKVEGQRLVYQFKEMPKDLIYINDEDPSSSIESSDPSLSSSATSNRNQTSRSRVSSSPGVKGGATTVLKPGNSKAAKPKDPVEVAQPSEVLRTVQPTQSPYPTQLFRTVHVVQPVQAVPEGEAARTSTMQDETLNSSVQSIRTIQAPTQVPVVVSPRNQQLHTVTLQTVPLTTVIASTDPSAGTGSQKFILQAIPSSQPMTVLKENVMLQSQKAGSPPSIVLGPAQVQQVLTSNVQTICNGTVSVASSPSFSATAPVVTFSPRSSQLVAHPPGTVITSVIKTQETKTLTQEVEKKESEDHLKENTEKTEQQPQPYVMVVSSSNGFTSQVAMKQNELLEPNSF
ETV1, sequence (P50549 whole entry): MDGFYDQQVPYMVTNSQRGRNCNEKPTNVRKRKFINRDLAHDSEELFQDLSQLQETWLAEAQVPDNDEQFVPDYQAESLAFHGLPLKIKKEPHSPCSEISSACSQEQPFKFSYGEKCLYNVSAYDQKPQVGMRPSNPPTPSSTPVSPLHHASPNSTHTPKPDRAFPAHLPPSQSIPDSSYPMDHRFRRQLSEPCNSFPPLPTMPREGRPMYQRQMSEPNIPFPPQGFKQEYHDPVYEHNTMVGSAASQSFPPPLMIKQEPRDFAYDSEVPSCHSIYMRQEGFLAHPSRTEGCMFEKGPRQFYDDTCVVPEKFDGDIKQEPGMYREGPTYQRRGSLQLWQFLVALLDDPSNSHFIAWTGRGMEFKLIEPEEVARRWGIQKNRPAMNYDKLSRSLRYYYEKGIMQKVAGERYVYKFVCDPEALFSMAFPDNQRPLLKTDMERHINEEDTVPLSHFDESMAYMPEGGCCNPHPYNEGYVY
ETV5, sequence (P41161 whole entry): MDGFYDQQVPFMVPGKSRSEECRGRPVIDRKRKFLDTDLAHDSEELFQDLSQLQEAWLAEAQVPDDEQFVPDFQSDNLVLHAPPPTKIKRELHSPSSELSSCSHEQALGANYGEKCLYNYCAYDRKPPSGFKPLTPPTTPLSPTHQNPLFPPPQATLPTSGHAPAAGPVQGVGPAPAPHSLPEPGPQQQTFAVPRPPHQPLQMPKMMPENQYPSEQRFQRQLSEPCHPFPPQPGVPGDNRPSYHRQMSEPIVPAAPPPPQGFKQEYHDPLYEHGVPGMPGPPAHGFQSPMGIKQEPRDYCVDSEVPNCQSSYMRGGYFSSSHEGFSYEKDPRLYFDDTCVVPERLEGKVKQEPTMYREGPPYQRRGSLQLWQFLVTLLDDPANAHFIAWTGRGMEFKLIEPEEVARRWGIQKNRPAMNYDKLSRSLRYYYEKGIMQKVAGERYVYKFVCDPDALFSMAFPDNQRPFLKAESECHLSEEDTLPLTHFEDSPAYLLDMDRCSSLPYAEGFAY
SPIB, sequence (Q01892 whole entry): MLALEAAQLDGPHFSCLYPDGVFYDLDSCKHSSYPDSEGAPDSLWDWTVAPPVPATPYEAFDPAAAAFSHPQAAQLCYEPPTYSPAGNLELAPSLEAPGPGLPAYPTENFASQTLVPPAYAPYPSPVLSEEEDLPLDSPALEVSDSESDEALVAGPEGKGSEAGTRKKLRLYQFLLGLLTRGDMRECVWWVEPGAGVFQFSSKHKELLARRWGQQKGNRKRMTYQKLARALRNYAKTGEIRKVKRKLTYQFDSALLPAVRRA
HSF1, sequence (Q00613 whole entry): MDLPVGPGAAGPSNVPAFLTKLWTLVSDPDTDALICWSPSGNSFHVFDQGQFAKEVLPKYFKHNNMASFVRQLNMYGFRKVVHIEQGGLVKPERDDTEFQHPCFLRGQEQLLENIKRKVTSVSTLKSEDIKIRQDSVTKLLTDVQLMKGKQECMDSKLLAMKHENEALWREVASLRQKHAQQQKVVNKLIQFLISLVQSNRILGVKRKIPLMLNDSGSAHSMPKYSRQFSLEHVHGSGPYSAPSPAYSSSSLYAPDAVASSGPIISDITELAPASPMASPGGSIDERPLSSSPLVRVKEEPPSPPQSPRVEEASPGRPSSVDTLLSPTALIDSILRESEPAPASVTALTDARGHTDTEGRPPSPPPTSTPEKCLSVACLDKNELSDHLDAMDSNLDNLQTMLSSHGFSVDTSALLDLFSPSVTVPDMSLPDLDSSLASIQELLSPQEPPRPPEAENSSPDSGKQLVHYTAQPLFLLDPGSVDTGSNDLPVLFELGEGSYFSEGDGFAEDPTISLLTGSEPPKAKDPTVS
ELF4, sequence (Q99607 whole entry): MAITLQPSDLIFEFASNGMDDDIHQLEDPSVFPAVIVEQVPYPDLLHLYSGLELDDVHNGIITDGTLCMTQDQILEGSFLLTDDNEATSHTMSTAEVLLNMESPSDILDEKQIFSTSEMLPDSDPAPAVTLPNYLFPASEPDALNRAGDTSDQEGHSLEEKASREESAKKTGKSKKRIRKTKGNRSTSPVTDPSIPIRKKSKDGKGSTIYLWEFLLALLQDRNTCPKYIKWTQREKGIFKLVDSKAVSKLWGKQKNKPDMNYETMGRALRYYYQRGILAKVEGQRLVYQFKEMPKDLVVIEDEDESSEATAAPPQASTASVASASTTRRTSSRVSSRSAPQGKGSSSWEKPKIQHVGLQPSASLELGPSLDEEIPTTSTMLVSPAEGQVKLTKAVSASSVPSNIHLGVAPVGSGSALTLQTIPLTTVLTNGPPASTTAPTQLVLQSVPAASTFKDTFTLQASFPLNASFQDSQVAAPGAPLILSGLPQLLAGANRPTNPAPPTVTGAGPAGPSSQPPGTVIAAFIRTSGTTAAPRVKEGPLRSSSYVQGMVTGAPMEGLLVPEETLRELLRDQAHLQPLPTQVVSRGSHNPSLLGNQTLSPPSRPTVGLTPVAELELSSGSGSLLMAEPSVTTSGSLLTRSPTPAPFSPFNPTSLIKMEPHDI

For CTTAGA, the binding signal [1] was 1.13 fold enrichment (6-mer frequency, TF over GST control), the binding signal [2] was 1.11 fold enrichment (6-mer frequency, TF over GST control) and the binding signal [3] was 1.17 fold enrichment (6-mer frequency, TF over GST control). For the same sequence, the binding signal [4] was 1.09 fold enrichment (6-mer frequency, TF over GST control), the binding signal [5] was 1.08 fold enrichment (6-mer frequency, TF over GST control) and the binding signal [6] was 1.1 fold enrichment (6-mer frequency, TF over GST control). For the same sequence, the binding signal [7] was 1.11 fold enrichment (6-mer frequency, TF over GST control), the binding signal [8] was 1.11 fold enrichment (6-mer frequency, TF over GST control) and the binding signal [9] was 1.02 fold enrichment (6-mer frequency, TF over GST control). The binding signal [10] was 1.15 fold enrichment (6-mer frequency, TF over GST control), the binding signal [11] was 1.06 fold enrichment (6-mer frequency, TF over GST control) and the binding signal [12] was 1.53 fold enrichment (6-mer frequency, TF over GST control). For the same sequence, the binding signal [13] was 1.27 fold enrichment (6-mer frequency, TF over GST control), the binding signal [14] was 1.09 fold enrichment (6-mer frequency, TF over GST control) and the binding signal [15] was 1.24 fold enrichment (6-mer frequency, TF over GST control). For the same sequence, the binding signal [16] was 1.15 fold enrichment (6-mer frequency, TF over GST control), the binding signal [17] was 1.07 fold enrichment (6-mer frequency, TF over GST control) and the binding signal [18] was 1.69 fold enrichment (6-mer frequency, TF over GST control). For the same sequence, the binding signal [19] was 1.14 fold enrichment (6-mer frequency, TF over GST control).
